This passage reports growth inhibition results from PubChem BioAssay (NCI).

The nature of assay [1]: NCI Yeast Anticancer Drug Screen. Data for the rad50 strain (AID 155).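 Also: 0% = growth of vehicle-only cultures of the same strain.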 Conditions: S. cerevisiae rad50 strain growth inhibition; at 50.0 µM; active compounds read high. Put shortly: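 Relative growth inhibition (compound vs vehicle) was measured in yeast with a defined repair-gene alteration.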
Assay [2] in a line: NCI Yeast Anticancer Drug Screen. Data for the mec2-1 strain (AID 157). The following applies: S. cerevisiae mec2-1 strain, at 50.0 µM, active compounds read high. Put shortly:
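Growth inhibition is read against vehicle-treated controls after compound exposure of the mec2-1 yeast strain, which is defective in DNA damage repair or cell cycle control.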

Assay [3] can be described thus: NCI Yeast Anticancer Drug Screen. Data for the sgs1 mgt1 strain (AID 161).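 Also: 0% = growth of cultures given vehicle only.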 Conditions: S. cerevisiae sgs1 mgt1 strain, at 50.0 µM, active compounds read high. Put shortly: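 Growth of a repair-deficient yeast mutant was monitored after compound treatment and expressed as inhibition relative to vehicle-treated cultures.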
Assay [4] in a line: NCI Yeast Anticancer Drug Screen. Data for the cln2 rad14 strain (AID 165).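 Also: 0% = growth equal to vehicle treated cultures.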 The following applies: S. cerevisiae cln2 rad14 strain, at 50.0 µM, active compounds read high. Put shortly:
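Growth inhibition, relative to vehicle-treated controls, is the read-out. The test organism is a yeast strain with defined genetic alterations, cln2 rad14.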

Assay [5] in a line: NCI Yeast Anticancer Drug Screen. Data for the bub3 strain (AID 167). Conditions: S. cerevisiae bub3 mutant strain, at 50.0 µM, active compounds read high. Put shortly:
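Screening used yeast with an engineered genetic alteration affecting cell cycle control. Compound-exposed cultures were compared with vehicle cultures, and reduced growth was taken as inhibition.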

A short description of assay [6]: NCI Yeast Anticancer Drug Screen. Data for the mlh1 rad18 strain (AID 175). Conditions: S. cerevisiae mlh1 rad18 strain growth inhibition; at 50.0 µM; active compounds read high. In outline:
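Cells of a genetically altered yeast strain, deficient in DNA damage repair, were treated with compound. Their growth was then compared with that of vehicle-treated cultures to give inhibition.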

SMILES strings stand for the structures. This is part of a sample that, as a whole, favours compounds with a hit. Of some 79,000 tested, about 15% had one in any assay. Unmarked numbers belong to inactive results. Activity calls are given as the source filed them. Rule as the data show it: active = growth inhibition above about 70%; inactive = the rest.

Turning to `C[C@]12CCC3c4ccc(OC(=O)c5ccccc5)cc4CC[C@H]3C1CC[C@@H]2OC(=O)C12OC1CCC2=O` (stereo partly specified), the growth inhibition in assay [1] is -5.4%; in assay [2], -35.5%; in assay [3], -7.55%; in assay [4] it was 1.75%; in assay [5] it was -27.9%; in assay [6] it was -9.85%.
With `O=[N+]([O-])c1ccc(-c2noc(-c3ccccc3)c2C2=NCCN2)cc1`, the growth inhibition was -9.85% in assay [1]; -6% in assay [2]; 5.25% in assay [3]; 4.75% in assay [4]; 7.8% in assay [5]; 7.6% in assay [6].
In the case of `O=C1c2ccccc2-c2c1c1ccccc1c(=O)n2Cc1ccccc1`, the growth inhibition in assay [1] was 6.1%; in assay [2], -14.2%; in assay [3], 2.85%; in assay [4], 8.05%; in assay [5], -16.9%; in assay [6], -63.8%.
On to `Cc1ccc(-c2cs/c(=N\N=C3/CSC(=O)N3Cc3ccccc3)n2-c2ccccc2)cc1`, for which the growth inhibition in assay [1] was 41.1%; in assay [2], 22.8%; in assay [3] it was 12.1%; in assay [4] it was 0.35%; in assay [5], -2.55%; in assay [6], 40.4%.
Turning to `[N-]=[N+]=Nc1cc(=O)n(-c2ccccc2)c2ccccc12`, the growth inhibition in assay [1] was -17.2%; in assay [2], -22.7%; in assay [3] it was -24.6%; in assay [4], -2.8%; in assay [5], -3.75%; in assay [6], -22.3%.
With `CC(C)=CCN1c2ccccc2NC(=O)CC1C` (stereo unspecified), the growth inhibition is -24.1% in assay [1]; -66.7% in assay [2]; -6.55% in assay [3]; 4.5% in assay [4]; -10.9% in assay [5]; -14.9% in assay [6].
Turning to `Cc1cc(S(=O)(=O)Nc2nc(N)nc(N(C)C)n2)c(S)cc1Cl`, the growth inhibition in assay [1] is 1.4%; in assay [2], -17.2%; in assay [3], -3.5%; in assay [4] it was 1.9%; in assay [5] it was -46%; in assay [6] it was 15.1%.
In the case of `O=C(/C=C/c1ccc(O)c(O)c1)c1ccc(O)c(O)c1O`, the growth inhibition is 14.3% in assay [1]; -5.15% in assay [2]; 4.45% in assay [3]; -57.9% in assay [4]; 8.55% in assay [5]; 19.5% in assay [6].
Regarding `O=C(CNC(=O)C(CO)NC(=O)OCc1ccccc1)OCc1ccccc1` (stereo unspecified), the growth inhibition was 12.4% in assay [1]; 3% in assay [2]; 9.35% in assay [3]; 4.1% in assay [4]; -0.1% in assay [5]; 4.35% in assay [6].
As for `COc1ccc(CCN2C(CC(=O)c3ccccc3)CCCC2CC(=O)c2ccccc2)cc1OC` (stereo unspecified), the growth inhibition is -8.05% in assay [1]; -10.4% in assay [2]; -0.9% in assay [3]; -0.2% in assay [4]; 0.65% in assay [5]; -2.75% in assay [6].
`CC12CCC(=O)N1[C@@H](c1ccccc1)[C@@H](c1ccccc1)O2` (stereo partly specified): the growth inhibition is 25.6% in assay [1]; -12.6% in assay [2]; -0.85% in assay [3]; 15.4% in assay [4]; 3.65% in assay [5]; 5.9% in assay [6].
Take `Cn1nnn2c(-c3ccccc3)nnc12`: the growth inhibition in assay [1] is 15.4%; in assay [2] it was -2.45%; in assay [3], -5.45%; in assay [4] it was -10.8%; in assay [5], 0.8%; in assay [6], -5.3%.
As to `Cc1cc(C)c(N)cc1C`, the growth inhibition in assay [1] was 3.9%; in assay [2], 13%; in assay [3], -20.4%; in assay [4], -43.5%; in assay [5], -2.2%; in assay [6], -2.5%.
With `CCOC(=O)C(=O)Nc1ccccc1CC`, the growth inhibition in assay [1] is -3%; in assay [2] it was 2.9%; in assay [3], -12.3%; in assay [4], -33.5%; in assay [5], 11.2%; in assay [6], -3.35%.
Consider `CC(=O)Nc1cc(F)c2c(c1F)Cc1cc(F)ccc1-2`, for which the growth inhibition in assay [1] was 15.1%; in assay [2], 21.9%; in assay [3] it was 11.7%; in assay [4] it was -63.4%; in assay [5] it was 5.15%; in assay [6], 7.95%.
Consider `C[C@@H]1CC[C@@H](C)[C@](C)(CCc2ccoc2)C/C=C\C=C/1C(=O)O`, for which the growth inhibition in assay [1] is 85.2% (active); in assay [2], 85.8% (active); in assay [3] it was 73.8% (active); in assay [4], 84.7% (active); in assay [5], 68.8%; in assay [6], 78.2% (active).
In the case of `CC1OC(c2c(Cl)cccc2[N+](=O)[O-])OC1C` (stereo unspecified), the growth inhibition in assay [1] was 3.5%; in assay [2], -9.2%; in assay [3] it was 5.6%; in assay [4], 0.5%; in assay [5] it was -7.6%; in assay [6], 20%.
As to `C#CCN(CCO)Cc1ccccc1`, the growth inhibition in assay [1] is -3.4%; in assay [2], -18.6%; in assay [3], -3.75%; in assay [4], 9.25%; in assay [5], -4%; in assay [6], 2.7%.
Take `COc1ccc(C2(C(OC)OC)NC(=O)NC2=O)cc1` (stereo unspecified): the growth inhibition in assay [1] was -26.8%; in assay [2] it was -4.1%; in assay [3], -8.8%; in assay [4], 35.4%; in assay [5] it was -0.7%; in assay [6], -8.85%.
For the compound `Cc1cc2ccccc2c[n+]1C1CCc2ccccc2C1=O` (stereo unspecified), the growth inhibition is 7.1% in assay [1]; 5.6% in assay [2]; 30.6% in assay [3]; 24% in assay [4]; 3.4% in assay [5]; 20.2% in assay [6].
Take `Cc1ccc2nc(N(C)C)nc-2c2[nH]c(=O)[nH]c12`: the growth inhibition in assay [1] is -28.9%; in assay [2], -31.6%; in assay [3], -12.2%; in assay [4], 3.9%; in assay [5] it was -28.9%; in assay [6], -19.3%.
